# Inconclusive results are not listed. The source made the active and inactive calls. The calls were made as follows, unless noted: active = hit-call score of the fitted dose curve at least 0.9, where 1 is the maximum; inactive = score below 0.9.
# Key:
# [1] = molecular target: Bile acid receptor (Homo sapiens) (UniProt Q96RI1); experiment: ATG_FXR_TRANS: Attagene TRANS-FACTORIAL HepG2 Assay for Farnesoid X Receptor (FXR) (AID 2282979; active = hit-call score of the fitted dose curve at least 0.9, where 1 is the maximum;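 also: hits raise reporter mRNA above DMSO so AC50 marks FXR activation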); settings: HepG2 Attagene TRANS FXR-GAL4 reporter transcription
# How it was run: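 HepG2 cells transiently transfected with reporter constructs in which a chimeric FXR-GAL4 protein drives a GAL4-UAS reporter; 24 h compound exposure. Reporter mRNA measured by RT-PCR, FAM labelling, HpaI digestion and capillary electrophoresis; gain-of-signal versus DMSO.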
# [2] = ATG_M_06_TRANS: Attagene TRANS-FACTORIAL HepG2 Assay for M06 Transcription Factor (Internal Marker) (AID 2282983; active = hit-call score of the fitted dose curve at least 0.9, where 1 is the maximum); settings: HepG2 Attagene TRANS M06 internal marker reporter
# How it was run: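 HepG2 cells transiently transfected with multiplexed GAL4-UAS reporter transcription units; after 24 h compound exposure, reporter mRNA measured by RT-PCR, FAM-labelled primer extension, HpaI digestion and capillary electrophoresis. Gain-of-signal fitted versus DMSO baseline; background control readout.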
# [3] = molecular target: Nuclear receptor subfamily 4 group A member 2 (Homo sapiens) (UniProt P43354); experiment: ATG_NURR1_TRANS: Attagene TRANS-FACTORIAL HepG2 Assay for human Nuclear Receptor Related Protein 1 (NURR1) (AID 2282985; active = hit-call score of the fitted dose curve at least 0.9, where 1 is the maximum); settings: HepG2 Attagene TRANS reporter, mRNA readout
# How it was run: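 HepG2 / transient MRTU transfection / 24 h compound exposure / RT-PCR + CE fluorescence of reporter mRNA / gain-of-signal vs DMSO.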
# [4] = molecular target: Transcriptional activator Myb (Homo sapiens) (UniProt P10242); experiment: ATG_Myb_CIS: Attagene CIS-FACTORIAL HepG2 Assay for human Myeloblastosis (Myb) Proto-Oncogene Transcription Factor (AID 2282986); settings: HepG2 Attagene CIS-FACTORIAL Myb reporter transcription; actives raise or lower the signal
# How it was run: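 Reporter mRNA is quantified by RT-PCR and capillary electrophoresis 24 h after dosing HepG2 cells transfected with cis-regulated reporter units, which track endogenous transcription factor activity. Gain and loss of signal are fitted versus DMSO baseline.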
# [5] = molecular target: Nuclear respiratory factor 1 (Homo sapiens) (UniProt Q16656); experiment: ATG_NRF1_CIS: Attagene CIS-FACTORIAL HepG2 Assay for human Nuclear Respiratory Factor 1 (NRF1) Orphan Gene (AID 2282987); settings: HepG2 NRF1 cis-element reporter, Attagene multiplex; actives raise or lower the signal
# How it was run: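 Endogenous NRF1-driven reporter transcription in transfected HepG2 cells after 24 h treatment. Readout: RT-PCR products, 6-FAM labelled and resolved by capillary electrophoresis; changes fitted both directions relative to DMSO.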
# [6] = ATG_NFI_CIS: Attagene CIS-FACTORIAL HepG2 Assay for human Nuclear Factor I (NFI) (AID 2282989); settings: HepG2 cis-regulatory reporter, NFI response element transcription; actives raise or lower the signal
# How it was run: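 Reporter transcription driven by endogenous transcription factors in HepG2 cells; 24 h treatment. Quantitation by labelled RT-PCR fragments on capillary electrophoresis, gain- or loss-of-signal relative to DMSO.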
# [7] = molecular target: Myc proto-oncogene protein (Homo sapiens) (UniProt P01106); experiment: ATG_Myc_CIS: Attagene CIS-FACTORIAL HepG2 Assay for human Myelocytomatosis (Myc) Proto-Oncogene Transcription Factor (AID 2282990); settings: HepG2, Attagene cis-reporter transcription factor activity; actives raise or lower the signal
# How it was run: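 Transiently transfected HepG2 cells bearing cis-promoter reporter units for endogenous transcription factors; 24 h exposure. Reporter mRNA measured by RT-PCR, 6-FAM primer extension, HpaI cut and capillary electrophoresis; bidirectional fit relative to DMSO.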
# [8] = ATG_NRF2_ARE_CIS: Attagene CIS-FACTORIAL HepG2 Assay for human Nuclear Factor Erythroid 2 Related Factor 2 (NFR2) response to Antioxidant Response Elements (ARE) (AID 2282992); settings: HepG2 Attagene ARE/NRF2 reporter, transcription factor activity; actives raise or lower the signal;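 as to AC50: reporter mRNA level measured by RT-PCR and capillary electrophoresis fluorescence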
# How it was run: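 Cis-factorial assay: transfected HepG2 reporter library, 24 h dosing, mRNA readout via RT-PCR/CE; DMSO-referenced bidirectional analysis.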
# [9] = ATG_Oct_MLP_CIS: Attagene CIS-FACTORIAL HepG2 Assay for human Octamer-Binding Transcription Factor (Oct) (AID 2282993); settings: HepG2 Attagene cis-factorial Oct reporter, mRNA; actives raise or lower the signal
# How it was run: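 Transfected HepG2 cells, 24 h treatment. Reporter mRNA quantified by RT-PCR–capillary electrophoresis; bidirectional fitting against DMSO.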
# [10] = molecular target: Cellular tumor antigen p53 (Homo sapiens) (UniProt P04637); experiment: ATG_p53_CIS: Attagene CIS-FACTORIAL HepG2 Assay for human p53 Transcription Factor (AID 2282994); settings: HepG2 p53 cis-element reporter, Attagene mRNA; actives raise or lower the signal
# How it was run: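 Using HepG2 hepatoma cells carrying cis-acting multiplexed reporters, mRNA induction is detected after a 24 h exposure. Gain- and loss-of-signal responses are fitted relative to DMSO-treated cells.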
# [11] = molecular target: Oxysterols receptor LXR-alpha (Homo sapiens) (UniProt Q13133); experiment: ATG_LXRa_TRANS: Attagene TRANS-FACTORIAL HepG2 Assay for human Liver X Receptor alpha (LXRa) (AID 2282980; active = hit-call score of the fitted dose curve at least 0.9, where 1 is the maximum); settings: HepG2 Attagene TRANS reporter, LXRa transactivation
# How it was run: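 HepG2 cells were transiently transfected with multiplexed reporter units driven by chimeric LXRa–GAL4 fusion proteins, then dosed for 24 h. Reporter mRNA was quantified by RT-PCR, fluorescent labelling and capillary electrophoresis; gain of signal fitted against DMSO baseline.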
# [12] = molecular target: Oxysterols receptor LXR-beta (Homo sapiens) (UniProt P55055); experiment: ATG_LXRb_TRANS: Attagene TRANS-FACTORIAL HepG2 Assay for human Liver X Receptor beta (LXRb) (AID 2282981; active = hit-call score of the fitted dose curve at least 0.9, where 1 is the maximum); settings: HepG2 Attagene TRANS GAL4-LXRb reporter, mRNA
# How it was run: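 Gain-of-signal mRNA reporter endpoint, DMSO as negative control. Transiently transfected HepG2 cells carrying the NR-Gal4 chimera and GAL4-UAS reporter units were treated 24 h; transcripts quantified by RT-PCR and capillary electrophoresis fluorescence.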
# [13] = molecular target: Hepatocyte nuclear factor 4-alpha (Homo sapiens) (UniProt P41235); experiment: ATG_HNF4a_TRANS: Attagene TRANS-FACTORIAL HepG2 Assay for human Hepatocyte Nuclear Factor 4 alpha (HNF4a) (AID 2282982; active = hit-call score of the fitted dose curve at least 0.9, where 1 is the maximum); settings: HepG2 HNF4a transactivation reporter, mRNA readout
# How it was run: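 Gain-of-signal mRNA induction, relative to DMSO vehicle, was read after 24 h compound treatment of HepG2 cells bearing transfected GAL4-UAS reporters. Detection used RT-PCR, 6-FAM primer extension and capillary electrophoresis.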
# [14] = ATG_NF_kB_CIS: Attagene CIS-FACTORIAL HepG2 Assay for human Nuclear Factor Kappa B (NF-kB) (AID 2282991); settings: HepG2 Attagene cis-factorial NF-kB reporter mRNA; actives raise or lower the signal
# How it was run: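 Readout is reporter transcript level, gain or loss versus DMSO, measured 24 h post-dose via RT-PCR, fluorescent labelling and capillary electrophoresis. Human HepG2 liver cells carried transiently transfected CIS reporter constructs reflecting endogenous factors.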
# [15] = molecular target: Glucocorticoid receptor (Homo sapiens) (UniProt P04150); experiment: ATG_GR_TRANS: Attagene TRANS-FACTORIAL HepG2 Assay for human Glucocorticoid Receptor (GR) (AID 2282978; active = hit-call score of the fitted dose curve at least 0.9, where 1 is the maximum;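 also: activators score as hits since higher reporter transcript over DMSO is fitted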); settings: HepG2 Attagene TRANS GR reporter, mRNA transcription
# How it was run: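 Readout is reporter transcript from a chimeric GR-Gal4 acting on GAL4-UAS in transfected human HepG2 liver cells after 24 h exposure, quantified by RT-PCR and capillary electrophoresis. Activation fitted upward against DMSO.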
# [16] = BSK_3C_TissueFactor: BioMAP Diversity Plus: 3C Assay for Tissue Factor Biomarker Activity (AID 2282997); settings: BioMAP 3C HUVEC, tissue factor biomarker readout; actives raise or lower the signal
# How it was run: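 Primary human umbilical vein endothelial cells in the 3C system were exposed to test chemical for 24 h, then Tissue Factor measured by ELISA. Activity was fitted bidirectionally against DMSO as negative control and baseline.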
# [17] = BSK_3C_uPAR: BioMAP Diversity Plus: 3C Assay for Urokinase-type plasminogen activator receptor (uPAR) Biomarker Activity (AID 2282998); settings: BioMAP 3C HUVEC, uPAR biomarker ELISA; actives raise or lower the signal
# How it was run: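 Readout: ELISA for surface uPAR. System: human umbilical vein endothelial primary cells, 24 h after chemical exposure. Analysis: bidirectional fit, DMSO baseline.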
# [18] = BSK_3C_VCAM1: BioMAP Diversity Plus: 3C Assay for Vascular cell adhesion molecule 1 (VCAM1) Biomarker Activity (AID 2282999); settings: BioMAP 3C HUVEC, VCAM1 ELISA, cytokine-stimulated; actives raise or lower the signal
# How it was run: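 Human umbilical vein endothelial cells (3C system), biomarker read by ELISA 24 h after dosing; bidirectional fit against DMSO baseline. Cytotoxicity tracked by SRB total-protein staining in parallel cultures at biomarker time.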
# [19] = ATG_M_32_TRANS: Attagene TRANS-FACTORIAL HepG2 Assay for M32 Transcription Factor (Internal Marker) (AID 2282984; active = hit-call score of the fitted dose curve at least 0.9, where 1 is the maximum); settings: HepG2 Attagene TRANS M32 internal marker reporter
# How it was run: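 Capillary electrophoresis of 6-FAM-labelled reporter fragments gives the signal; data fitted for gain over DMSO negative control. Source: HepG2 cells bearing transient multiple reporter transcription units, 24 h exposure.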
# Chain of Nuclear respiratory factor 1 (Homo sapiens) (Q16656 whole entry, looked up): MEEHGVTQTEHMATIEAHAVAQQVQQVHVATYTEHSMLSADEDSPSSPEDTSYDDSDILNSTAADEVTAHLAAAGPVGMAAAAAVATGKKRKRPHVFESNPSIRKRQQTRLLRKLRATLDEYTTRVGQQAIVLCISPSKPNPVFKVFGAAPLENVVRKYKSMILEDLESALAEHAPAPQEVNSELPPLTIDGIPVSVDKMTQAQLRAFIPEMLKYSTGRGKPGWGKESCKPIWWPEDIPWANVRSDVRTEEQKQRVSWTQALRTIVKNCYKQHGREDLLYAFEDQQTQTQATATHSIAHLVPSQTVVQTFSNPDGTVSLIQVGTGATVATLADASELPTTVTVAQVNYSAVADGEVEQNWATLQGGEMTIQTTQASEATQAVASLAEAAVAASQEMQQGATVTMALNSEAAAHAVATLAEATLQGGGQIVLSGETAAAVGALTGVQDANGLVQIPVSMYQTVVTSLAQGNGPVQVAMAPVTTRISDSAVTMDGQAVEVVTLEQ
# Chain of Oxysterols receptor LXR-alpha (Homo sapiens) (Q13133 whole entry, looked up, the tested form may be a part): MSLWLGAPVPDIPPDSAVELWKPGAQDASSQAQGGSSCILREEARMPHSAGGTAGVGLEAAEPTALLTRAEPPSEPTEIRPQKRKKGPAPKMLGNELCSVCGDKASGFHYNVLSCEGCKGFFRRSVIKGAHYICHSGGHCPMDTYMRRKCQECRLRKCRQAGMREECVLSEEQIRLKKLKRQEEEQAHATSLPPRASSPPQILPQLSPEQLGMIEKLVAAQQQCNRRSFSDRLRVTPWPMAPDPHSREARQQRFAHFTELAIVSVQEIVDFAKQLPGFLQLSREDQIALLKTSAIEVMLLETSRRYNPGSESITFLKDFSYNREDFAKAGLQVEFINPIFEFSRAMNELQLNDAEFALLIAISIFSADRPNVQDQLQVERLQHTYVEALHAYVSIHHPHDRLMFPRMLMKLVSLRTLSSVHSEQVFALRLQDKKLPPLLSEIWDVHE
# Chain of Myc proto-oncogene protein (Homo sapiens) (P01106 whole entry, looked up): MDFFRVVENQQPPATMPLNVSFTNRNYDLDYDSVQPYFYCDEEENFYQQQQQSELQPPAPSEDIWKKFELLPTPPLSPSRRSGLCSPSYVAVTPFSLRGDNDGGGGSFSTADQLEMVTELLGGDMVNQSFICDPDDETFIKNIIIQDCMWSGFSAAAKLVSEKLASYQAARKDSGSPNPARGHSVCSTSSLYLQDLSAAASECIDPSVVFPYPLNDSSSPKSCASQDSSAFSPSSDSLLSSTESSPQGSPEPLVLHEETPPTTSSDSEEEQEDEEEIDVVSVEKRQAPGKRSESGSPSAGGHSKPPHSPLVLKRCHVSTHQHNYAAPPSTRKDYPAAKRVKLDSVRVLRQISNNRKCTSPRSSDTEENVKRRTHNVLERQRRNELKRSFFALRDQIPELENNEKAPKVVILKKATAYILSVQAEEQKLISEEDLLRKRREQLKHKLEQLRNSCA
# Chain of Cellular tumor antigen p53 (Homo sapiens) (P04637 whole entry, looked up): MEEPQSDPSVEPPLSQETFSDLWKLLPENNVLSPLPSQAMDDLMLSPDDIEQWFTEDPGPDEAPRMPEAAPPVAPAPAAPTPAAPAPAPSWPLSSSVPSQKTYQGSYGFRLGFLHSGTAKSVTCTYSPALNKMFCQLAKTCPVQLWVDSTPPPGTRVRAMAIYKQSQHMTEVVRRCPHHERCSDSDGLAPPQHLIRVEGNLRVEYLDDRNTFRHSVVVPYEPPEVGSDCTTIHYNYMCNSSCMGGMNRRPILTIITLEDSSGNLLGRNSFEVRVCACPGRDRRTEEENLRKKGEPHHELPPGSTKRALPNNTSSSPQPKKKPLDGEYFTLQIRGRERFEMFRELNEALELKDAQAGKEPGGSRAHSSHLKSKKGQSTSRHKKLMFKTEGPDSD
# Chain of Nuclear receptor subfamily 4 group A member 2 (Homo sapiens) (P43354 whole entry, looked up): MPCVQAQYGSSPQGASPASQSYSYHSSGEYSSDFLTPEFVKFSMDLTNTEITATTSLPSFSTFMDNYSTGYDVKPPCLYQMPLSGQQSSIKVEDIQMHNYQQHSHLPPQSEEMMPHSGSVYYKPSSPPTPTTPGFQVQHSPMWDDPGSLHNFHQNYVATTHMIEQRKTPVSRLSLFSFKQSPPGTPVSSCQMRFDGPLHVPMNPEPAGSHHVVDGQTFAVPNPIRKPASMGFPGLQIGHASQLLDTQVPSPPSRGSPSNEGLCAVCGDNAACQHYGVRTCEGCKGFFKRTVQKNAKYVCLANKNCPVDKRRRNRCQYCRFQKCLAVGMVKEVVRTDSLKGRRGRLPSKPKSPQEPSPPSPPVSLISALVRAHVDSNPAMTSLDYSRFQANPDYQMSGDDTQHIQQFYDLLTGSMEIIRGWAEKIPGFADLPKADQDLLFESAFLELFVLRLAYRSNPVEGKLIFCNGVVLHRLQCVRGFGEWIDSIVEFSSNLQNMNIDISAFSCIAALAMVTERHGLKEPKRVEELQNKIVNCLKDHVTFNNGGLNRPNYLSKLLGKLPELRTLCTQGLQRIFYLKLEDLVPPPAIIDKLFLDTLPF
# Chain of Transcriptional activator Myb (Homo sapiens) (P10242 whole entry, looked up): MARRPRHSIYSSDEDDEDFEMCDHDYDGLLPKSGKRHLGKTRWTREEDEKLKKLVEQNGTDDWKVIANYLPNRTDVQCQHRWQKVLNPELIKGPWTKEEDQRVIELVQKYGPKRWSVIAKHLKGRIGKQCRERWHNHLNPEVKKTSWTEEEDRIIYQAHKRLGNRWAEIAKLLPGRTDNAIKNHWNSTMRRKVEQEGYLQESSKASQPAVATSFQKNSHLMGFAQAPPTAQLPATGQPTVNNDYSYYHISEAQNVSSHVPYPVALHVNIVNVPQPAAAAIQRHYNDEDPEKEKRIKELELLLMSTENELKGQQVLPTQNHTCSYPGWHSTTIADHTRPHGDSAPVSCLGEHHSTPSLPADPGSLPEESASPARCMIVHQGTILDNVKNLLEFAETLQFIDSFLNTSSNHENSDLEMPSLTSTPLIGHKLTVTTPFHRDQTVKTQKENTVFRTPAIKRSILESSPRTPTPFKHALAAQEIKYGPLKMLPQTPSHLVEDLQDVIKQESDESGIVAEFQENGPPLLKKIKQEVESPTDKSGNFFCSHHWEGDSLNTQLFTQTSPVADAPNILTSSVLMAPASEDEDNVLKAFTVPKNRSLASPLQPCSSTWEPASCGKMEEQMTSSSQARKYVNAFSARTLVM
# Chain of Hepatocyte nuclear factor 4-alpha (Homo sapiens) (P41235 whole entry, looked up, the tested form may be a part): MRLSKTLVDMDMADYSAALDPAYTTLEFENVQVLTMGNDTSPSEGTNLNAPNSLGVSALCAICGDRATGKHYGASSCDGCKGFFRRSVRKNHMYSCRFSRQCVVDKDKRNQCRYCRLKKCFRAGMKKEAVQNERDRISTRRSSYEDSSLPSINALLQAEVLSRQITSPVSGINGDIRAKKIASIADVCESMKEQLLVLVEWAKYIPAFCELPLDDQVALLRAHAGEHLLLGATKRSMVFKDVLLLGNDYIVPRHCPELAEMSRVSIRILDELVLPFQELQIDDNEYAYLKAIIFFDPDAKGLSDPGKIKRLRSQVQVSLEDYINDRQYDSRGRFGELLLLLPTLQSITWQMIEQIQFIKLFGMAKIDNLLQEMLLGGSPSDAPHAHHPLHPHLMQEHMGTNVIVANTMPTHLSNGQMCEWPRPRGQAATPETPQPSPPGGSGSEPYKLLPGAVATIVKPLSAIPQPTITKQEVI
# Chain of Bile acid receptor (Homo sapiens) (Q96RI1 whole entry, looked up, the tested form may be a part): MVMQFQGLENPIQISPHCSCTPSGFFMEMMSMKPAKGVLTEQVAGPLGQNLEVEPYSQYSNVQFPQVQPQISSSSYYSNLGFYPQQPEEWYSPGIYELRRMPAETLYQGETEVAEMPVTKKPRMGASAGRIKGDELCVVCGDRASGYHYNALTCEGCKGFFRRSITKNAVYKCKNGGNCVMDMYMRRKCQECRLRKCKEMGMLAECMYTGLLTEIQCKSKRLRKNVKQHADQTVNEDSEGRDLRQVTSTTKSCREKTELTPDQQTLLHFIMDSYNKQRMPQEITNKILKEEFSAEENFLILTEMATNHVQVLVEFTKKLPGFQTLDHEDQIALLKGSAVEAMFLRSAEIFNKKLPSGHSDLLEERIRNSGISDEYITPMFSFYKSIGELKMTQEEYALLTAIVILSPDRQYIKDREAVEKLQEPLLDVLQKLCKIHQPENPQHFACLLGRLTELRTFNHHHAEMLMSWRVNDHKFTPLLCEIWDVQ
# Chain of Oxysterols receptor LXR-beta (Homo sapiens) (P55055 whole entry, looked up, the tested form may be a part): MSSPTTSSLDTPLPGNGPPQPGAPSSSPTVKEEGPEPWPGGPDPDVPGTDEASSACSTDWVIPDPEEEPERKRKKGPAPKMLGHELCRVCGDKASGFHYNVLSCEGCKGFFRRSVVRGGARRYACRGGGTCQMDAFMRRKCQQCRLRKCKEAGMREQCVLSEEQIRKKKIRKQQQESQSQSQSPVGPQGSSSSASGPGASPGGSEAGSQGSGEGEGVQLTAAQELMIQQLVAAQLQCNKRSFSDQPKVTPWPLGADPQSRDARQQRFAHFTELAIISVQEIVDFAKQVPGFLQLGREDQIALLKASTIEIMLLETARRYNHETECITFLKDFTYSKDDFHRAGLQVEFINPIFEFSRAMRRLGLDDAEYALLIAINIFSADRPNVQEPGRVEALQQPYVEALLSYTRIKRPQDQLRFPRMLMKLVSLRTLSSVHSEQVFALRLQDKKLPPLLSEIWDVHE
compound,measurement,setting,value
CCCCOCCOC(=O)c1ccccc1C(=O)OCCOCCCC,outcome,[1],inactive
same,outcome,[2],inactive
same,AC50,[3],45.3 µM (active)
same,outcome,[4],inactive
same,outcome,[5],inactive
same,outcome,[6],inactive
same,outcome,[7],inactive
same,AC50,[8],37.7 µM (active)
same,outcome,[9],inactive
same,outcome,[10],inactive
COc1ccc(N)c(C)c1,outcome,[1],inactive
same,outcome,[11],inactive
same,outcome,[12],inactive
same,outcome,[13],inactive
same,outcome,[3],inactive
same,outcome,[4],inactive
same,outcome,[5],inactive
same,outcome,[7],inactive
same,outcome,[14],inactive
same,AC50,[8],46.3 µM (active)
same,outcome,[9],inactive
CCCO[Si](OCCC)(OCCC)OCCC,outcome,[15],inactive
same,outcome,[2],inactive
same,outcome,[3],inactive
same,outcome,[4],inactive
same,outcome,[5],inactive
same,outcome,[6],inactive
same,outcome,[8],inactive
same,outcome,[9],inactive
same,outcome,[10],inactive
same,outcome,[16],inactive
same,outcome,[17],inactive
same,outcome,[18],inactive
CC(O)COCC(C)O (stereo not drawn),outcome,[1],inactive
same,outcome,[12],inactive
same,outcome,[19],inactive
same,outcome,[4],inactive
same,outcome,[5],inactive
same,outcome,[6],inactive
same,outcome,[7],inactive
same,outcome,[14],inactive
same,outcome,[8],inactive
same,outcome,[9],inactive
same,outcome,[10],inactive
CCCCCC1CCC(=O)O1 (stereo not drawn),outcome,[15],inactive
same,outcome,[3],inactive
same,outcome,[4],inactive
same,outcome,[5],inactive
same,outcome,[6],inactive
same,outcome,[14],inactive
same,outcome,[8],inactive
same,outcome,[9],inactive
CC/C=C\CCOC(=O)C(C)C,outcome,[15],inactive
same,outcome,[13],inactive
same,outcome,[4],inactive
same,outcome,[5],inactive
same,outcome,[6],inactive
same,outcome,[7],inactive
same,outcome,[14],inactive
same,outcome,[8],inactive
same,outcome,[9],inactive
O=c1cc[nH]cc1,outcome,[1],inactive
same,outcome,[11],inactive
same,outcome,[13],inactive
same,outcome,[2],inactive
same,outcome,[19],inactive
same,outcome,[3],inactive
same,outcome,[4],inactive
same,outcome,[5],inactive
same,outcome,[6],inactive
same,outcome,[7],inactive
same,outcome,[14],inactive
same,outcome,[8],inactive
same,outcome,[9],inactive
same,outcome,[10],inactive
C=C(C)C(=O)OCCC(C)OC(=O)C(=C)C (stereo not drawn),outcome,[15],inactive
same,outcome,[13],inactive
same,outcome,[19],inactive
same,outcome,[4],inactive
same,outcome,[5],inactive
same,outcome,[6],inactive
same,outcome,[14],inactive
same,outcome,[8],inactive
same,outcome,[9],inactive
same,outcome,[10],inactive
Cc1ccccc1S,outcome,[1],inactive
same,outcome,[13],inactive
same,outcome,[2],inactive
same,outcome,[4],inactive
same,outcome,[5],inactive
same,AC50,[6],74 µM (active)
same,outcome,[14],inactive
same,AC50,[8],24.5 µM (active)
same,AC50,[9],98.5 µM (active)
CC(CO)(CO)[N+](=O)[O-],outcome,[1],inactive
same,outcome,[11],inactive
same,outcome,[13],inactive
same,outcome,[19],inactive
same,outcome,[4],inactive
same,outcome,[5],inactive
same,outcome,[6],inactive
same,outcome,[7],inactive
same,outcome,[8],inactive
same,outcome,[9],inactive
CCC(=O)OC(C)(C)C1CC=C(C)CC1 (stereo not drawn),outcome,[1],inactive
same,outcome,[11],inactive
same,outcome,[12],inactive
same,outcome,[13],inactive
same,outcome,[3],inactive
same,outcome,[4],inactive
same,outcome,[5],inactive
same,outcome,[6],inactive
same,outcome,[7],inactive
same,AC50,[8],127 µM (active)
same,outcome,[9],inactive
same,outcome,[10],inactive
CCCCCCC(O)CCOC(C)=O (stereo not drawn),outcome,[1],inactive
same,outcome,[11],inactive
same,outcome,[13],inactive
same,outcome,[2],inactive
same,outcome,[4],inactive
same,outcome,[7],inactive
same,outcome,[14],inactive
same,outcome,[8],inactive
same,outcome,[9],inactive
same,outcome,[10],inactive
CCCCCCCCSCc1cc(C)c(O)c(CSCCCCCCCC)c1,outcome,[1],inactive
same,outcome,[13],inactive
same,outcome,[2],inactive
same,outcome,[19],inactive
same,outcome,[3],inactive
same,outcome,[4],inactive
same,outcome,[5],inactive
same,outcome,[6],inactive
same,outcome,[14],inactive
same,outcome,[8],inactive
same,outcome,[9],inactive
same,outcome,[10],inactive

# — PubChem BioAssay (EPA / NIEHS)
